The source of these data is ChEMBL document CHEMBL3988442, “University of Dundee, Small-Polar-MMV Screening Library” (2021).

For some assays here: Potency and affinity values are given separately.

Set-up in all cases: scale not given: direction of the effect not stated beside the values
Assay [1] has as its target Protein translocase subunit SecA (Escherichia coli (strain K12)) (UniProt P10408). Briefly: Assay to Identify E. coli SecA ATPase Inhibitors. Particulars: 30 µM. The assay is classed as functional.
Assay [2] concerns the target T1, Ubiquitin-activating enzyme e1, putative (Leishmania donovani (strain BPK282A1)) (UniProt E9BSI1).
T1 sequence (whole entry): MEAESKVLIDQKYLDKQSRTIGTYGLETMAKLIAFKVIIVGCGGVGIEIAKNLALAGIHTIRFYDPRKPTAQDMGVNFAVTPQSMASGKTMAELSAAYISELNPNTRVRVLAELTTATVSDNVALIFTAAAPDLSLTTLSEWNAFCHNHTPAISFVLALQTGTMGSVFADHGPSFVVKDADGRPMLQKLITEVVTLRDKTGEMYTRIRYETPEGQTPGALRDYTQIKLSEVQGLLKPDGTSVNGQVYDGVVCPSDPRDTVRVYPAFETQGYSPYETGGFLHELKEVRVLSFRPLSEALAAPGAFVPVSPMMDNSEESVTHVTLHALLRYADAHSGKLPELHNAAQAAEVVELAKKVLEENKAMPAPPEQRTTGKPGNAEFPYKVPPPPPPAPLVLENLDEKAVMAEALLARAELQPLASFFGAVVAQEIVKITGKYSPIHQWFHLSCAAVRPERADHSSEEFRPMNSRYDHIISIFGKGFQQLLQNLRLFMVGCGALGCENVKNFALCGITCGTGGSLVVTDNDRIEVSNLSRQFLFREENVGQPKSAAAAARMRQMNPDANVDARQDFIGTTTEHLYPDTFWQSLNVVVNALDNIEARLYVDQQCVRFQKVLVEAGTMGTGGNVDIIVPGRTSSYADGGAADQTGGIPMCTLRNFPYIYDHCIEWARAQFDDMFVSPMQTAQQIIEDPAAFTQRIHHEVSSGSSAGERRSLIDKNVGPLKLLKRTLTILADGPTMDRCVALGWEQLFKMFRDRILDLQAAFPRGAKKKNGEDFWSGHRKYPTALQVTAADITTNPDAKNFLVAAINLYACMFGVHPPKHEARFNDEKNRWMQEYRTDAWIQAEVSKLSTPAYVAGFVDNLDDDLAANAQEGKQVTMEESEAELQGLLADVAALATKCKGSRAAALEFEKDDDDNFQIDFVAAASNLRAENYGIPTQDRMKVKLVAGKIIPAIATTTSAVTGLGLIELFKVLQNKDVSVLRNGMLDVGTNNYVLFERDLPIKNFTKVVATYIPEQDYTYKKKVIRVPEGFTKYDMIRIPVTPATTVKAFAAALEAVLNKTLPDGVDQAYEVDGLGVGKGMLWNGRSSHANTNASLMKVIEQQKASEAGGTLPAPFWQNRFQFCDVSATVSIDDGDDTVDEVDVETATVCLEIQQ
Briefly: Leishmania donovani Ubiquitin Activating Enzyme (LdE1). In kind it is functional. Particulars: 30 µM.

Assay [3] deals with AMP-activated protein kinase, AMPK (Homo sapiens) (UniProt P54646+O43741+P54619+Q9UGJ0+Q9Y478+Q13131+Q9UGI9). Briefly: AMP-dependent Kinase enzyme assay. An in vitro enzyme assay that detects ADP turnover that is directly proportional to AMPK activity. This uses naive AMPK that is activated during the assay with MK-8722. The assay is classed as functional. Particulars: 30 µM.

The target in assay [4] is Sialic acid-binding Ig-like lectin 9 (Homo sapiens) (UniProt Q9Y336). Briefly: Hs-Siglec9 ALPHAscreen SOP 20170721. Particulars: 10 µM.
In the next assay the test system is Trypanosoma cruzi. Briefly: Trypanosoma cruzi phosphomannomutase and mannose-1-phosphate guanylyltransferase assay. The assay is classed as functional. As to conditions: 10 µM.
Assay [5] has as its target T2, Arginase-2, mitochondrial (Homo sapiens) (UniProt P78540).
T2 sequence (whole entry): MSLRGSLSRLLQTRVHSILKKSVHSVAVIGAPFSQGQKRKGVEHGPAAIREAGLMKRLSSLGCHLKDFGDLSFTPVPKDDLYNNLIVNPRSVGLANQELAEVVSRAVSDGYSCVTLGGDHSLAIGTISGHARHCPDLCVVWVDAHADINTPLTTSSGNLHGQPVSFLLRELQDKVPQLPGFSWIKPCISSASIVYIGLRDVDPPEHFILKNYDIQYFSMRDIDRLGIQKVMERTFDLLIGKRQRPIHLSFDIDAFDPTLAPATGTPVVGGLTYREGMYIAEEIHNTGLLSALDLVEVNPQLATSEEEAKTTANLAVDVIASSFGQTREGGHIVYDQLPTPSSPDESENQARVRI
Put plainly: in vitro enzyme assay to detect the production of urea directly proportional to the activity of Arginase II. Note: in the data most compounds retested in dose-response had high values. In kind it is functional. Particulars: 33.3 µM.

Assay [6] has as its target T3, Proteasome subunit beta (Trypanosoma cruzi) (UniProt O96673).
T3 sequence (whole entry): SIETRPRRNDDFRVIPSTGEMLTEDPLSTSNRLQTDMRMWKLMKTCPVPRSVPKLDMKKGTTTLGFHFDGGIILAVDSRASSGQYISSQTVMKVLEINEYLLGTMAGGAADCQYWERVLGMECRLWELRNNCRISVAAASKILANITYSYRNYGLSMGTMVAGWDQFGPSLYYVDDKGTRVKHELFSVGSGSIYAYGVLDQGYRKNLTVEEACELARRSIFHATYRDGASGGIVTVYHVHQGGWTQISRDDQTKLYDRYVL
Briefly: Trypanosoma cruzi proteasome chymotrypsin-like activity (TcProtChymo) assay. Note: in the data most compounds retested in dose-response had high values. In kind it is functional. As to conditions: 9.37 µM.

The species named for another assay is Homo sapiens. Put plainly: To identify inhibition of the IFN signalling (Jak-Stat) pathway via expression of an eGFP reporter gene under the control of an IFN-stimulated response element (ISRE) containing MxA promoter. In kind it is functional. Particulars: 30 µM. Background: Reporter assays use an easily measured gene product as a stand-in for the process of interest.

Assay [7] deals with T4, Tyrosyl-tRNA synthetase, putative (Trypanosoma cruzi (strain CL Brener)) (UniProt Q4DSP6).
T4 sequence (whole entry): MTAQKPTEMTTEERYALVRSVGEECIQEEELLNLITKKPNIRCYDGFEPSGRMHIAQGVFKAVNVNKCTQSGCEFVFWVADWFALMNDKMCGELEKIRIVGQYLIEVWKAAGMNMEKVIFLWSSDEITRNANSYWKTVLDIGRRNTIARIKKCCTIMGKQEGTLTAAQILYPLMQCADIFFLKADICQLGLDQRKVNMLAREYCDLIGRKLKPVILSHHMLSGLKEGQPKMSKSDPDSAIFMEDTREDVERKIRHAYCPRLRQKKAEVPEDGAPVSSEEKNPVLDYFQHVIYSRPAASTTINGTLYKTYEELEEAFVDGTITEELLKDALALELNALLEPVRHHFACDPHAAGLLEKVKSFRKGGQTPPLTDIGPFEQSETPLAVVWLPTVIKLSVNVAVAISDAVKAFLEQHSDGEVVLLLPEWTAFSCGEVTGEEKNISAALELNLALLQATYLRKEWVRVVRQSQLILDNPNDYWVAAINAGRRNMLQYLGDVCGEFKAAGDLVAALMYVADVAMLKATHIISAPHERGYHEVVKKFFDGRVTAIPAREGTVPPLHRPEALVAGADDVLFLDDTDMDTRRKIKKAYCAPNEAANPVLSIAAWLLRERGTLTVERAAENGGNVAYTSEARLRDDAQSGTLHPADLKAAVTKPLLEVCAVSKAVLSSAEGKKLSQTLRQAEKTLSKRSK
Briefly: Trypanosoma cruzi tyrosyl tRNA synthetase (TcYRS) _High Tyrosine SOP. Note: in the data most compounds retested in dose-response had high values. The assay is classed as functional. As to conditions: 30 µM.

The target in assay [8] is T4, Tyrosyl-tRNA synthetase, putative (Trypanosoma cruzi (strain CL Brener)). Put plainly: Trypanosoma cruzi tyrosyl tRNA synthetase (TcYRS) SOP. In kind it is functional. As to conditions: 30 µM.
For assay [9], the target named is Chromo domain-containing protein 1 (Saccharomyces cerevisiae (strain ATCC 204508 / S288c) (Baker's yeast)) (UniProt P32657). Put plainly: ScCHD-1 Enzyme Inhibition Assay. Note: in the data most compounds retested in dose-response had high values. The assay is classed as functional. As to conditions: 30 µM.
Sequence of Chromo domain-containing protein 1 (Saccharomyces cerevisiae (strain ATCC 204508 / S288c) (Baker's yeast)) (P32657 whole entry, the tested form may be a part): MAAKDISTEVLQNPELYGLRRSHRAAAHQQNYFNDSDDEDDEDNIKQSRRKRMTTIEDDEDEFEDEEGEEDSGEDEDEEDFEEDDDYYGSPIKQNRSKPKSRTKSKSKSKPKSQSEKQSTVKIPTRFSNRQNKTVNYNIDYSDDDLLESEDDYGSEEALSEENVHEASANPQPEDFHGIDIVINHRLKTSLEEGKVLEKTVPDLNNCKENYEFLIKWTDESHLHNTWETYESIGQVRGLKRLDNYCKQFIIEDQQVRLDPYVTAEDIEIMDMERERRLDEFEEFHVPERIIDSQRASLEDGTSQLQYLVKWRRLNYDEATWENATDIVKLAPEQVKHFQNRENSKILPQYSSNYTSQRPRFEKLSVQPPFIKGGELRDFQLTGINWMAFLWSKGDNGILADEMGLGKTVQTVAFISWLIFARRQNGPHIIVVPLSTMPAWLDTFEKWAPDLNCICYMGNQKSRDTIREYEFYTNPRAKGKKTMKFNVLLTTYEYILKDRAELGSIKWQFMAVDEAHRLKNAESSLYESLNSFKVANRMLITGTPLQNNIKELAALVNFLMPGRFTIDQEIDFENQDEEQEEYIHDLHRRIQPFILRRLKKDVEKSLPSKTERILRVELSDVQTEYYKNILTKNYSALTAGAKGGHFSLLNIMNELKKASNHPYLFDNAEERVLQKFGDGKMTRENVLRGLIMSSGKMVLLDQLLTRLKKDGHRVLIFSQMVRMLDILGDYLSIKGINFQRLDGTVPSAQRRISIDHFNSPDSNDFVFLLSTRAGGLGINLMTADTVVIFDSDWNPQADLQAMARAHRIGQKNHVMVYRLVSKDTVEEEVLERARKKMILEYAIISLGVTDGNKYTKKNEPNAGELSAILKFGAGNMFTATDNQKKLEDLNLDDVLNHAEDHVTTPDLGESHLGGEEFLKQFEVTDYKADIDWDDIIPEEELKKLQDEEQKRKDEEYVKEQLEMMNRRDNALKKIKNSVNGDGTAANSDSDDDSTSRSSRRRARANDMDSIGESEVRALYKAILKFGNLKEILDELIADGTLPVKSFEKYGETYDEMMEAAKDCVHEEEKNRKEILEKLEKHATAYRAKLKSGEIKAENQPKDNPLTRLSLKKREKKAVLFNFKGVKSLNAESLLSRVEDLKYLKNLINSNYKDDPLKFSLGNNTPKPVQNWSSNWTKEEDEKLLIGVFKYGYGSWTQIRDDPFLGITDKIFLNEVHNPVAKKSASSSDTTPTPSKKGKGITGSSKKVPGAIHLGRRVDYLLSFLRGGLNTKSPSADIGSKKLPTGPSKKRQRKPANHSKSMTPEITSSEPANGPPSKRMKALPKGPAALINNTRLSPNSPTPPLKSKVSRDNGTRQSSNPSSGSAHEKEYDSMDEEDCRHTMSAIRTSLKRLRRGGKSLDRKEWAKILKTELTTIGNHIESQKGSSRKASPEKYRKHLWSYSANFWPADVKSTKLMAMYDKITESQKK

Sequence of Sialic acid-binding Ig-like lectin 9 (Homo sapiens) (Q9Y336 whole entry): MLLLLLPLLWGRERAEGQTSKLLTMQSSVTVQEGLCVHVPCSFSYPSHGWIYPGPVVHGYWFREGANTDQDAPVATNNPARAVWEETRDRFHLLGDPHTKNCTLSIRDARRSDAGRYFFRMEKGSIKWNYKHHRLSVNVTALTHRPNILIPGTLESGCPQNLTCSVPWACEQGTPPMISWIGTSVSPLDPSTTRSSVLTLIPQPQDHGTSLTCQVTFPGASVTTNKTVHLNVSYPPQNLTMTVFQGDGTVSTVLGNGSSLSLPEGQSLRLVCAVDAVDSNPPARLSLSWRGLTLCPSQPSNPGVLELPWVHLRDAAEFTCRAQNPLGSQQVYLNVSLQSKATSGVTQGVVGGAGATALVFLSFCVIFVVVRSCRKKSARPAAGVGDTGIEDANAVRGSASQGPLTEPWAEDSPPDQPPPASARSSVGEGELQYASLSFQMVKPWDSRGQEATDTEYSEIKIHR
Sequence of Protein translocase subunit SecA (Escherichia coli (strain K12)) (P10408 whole entry): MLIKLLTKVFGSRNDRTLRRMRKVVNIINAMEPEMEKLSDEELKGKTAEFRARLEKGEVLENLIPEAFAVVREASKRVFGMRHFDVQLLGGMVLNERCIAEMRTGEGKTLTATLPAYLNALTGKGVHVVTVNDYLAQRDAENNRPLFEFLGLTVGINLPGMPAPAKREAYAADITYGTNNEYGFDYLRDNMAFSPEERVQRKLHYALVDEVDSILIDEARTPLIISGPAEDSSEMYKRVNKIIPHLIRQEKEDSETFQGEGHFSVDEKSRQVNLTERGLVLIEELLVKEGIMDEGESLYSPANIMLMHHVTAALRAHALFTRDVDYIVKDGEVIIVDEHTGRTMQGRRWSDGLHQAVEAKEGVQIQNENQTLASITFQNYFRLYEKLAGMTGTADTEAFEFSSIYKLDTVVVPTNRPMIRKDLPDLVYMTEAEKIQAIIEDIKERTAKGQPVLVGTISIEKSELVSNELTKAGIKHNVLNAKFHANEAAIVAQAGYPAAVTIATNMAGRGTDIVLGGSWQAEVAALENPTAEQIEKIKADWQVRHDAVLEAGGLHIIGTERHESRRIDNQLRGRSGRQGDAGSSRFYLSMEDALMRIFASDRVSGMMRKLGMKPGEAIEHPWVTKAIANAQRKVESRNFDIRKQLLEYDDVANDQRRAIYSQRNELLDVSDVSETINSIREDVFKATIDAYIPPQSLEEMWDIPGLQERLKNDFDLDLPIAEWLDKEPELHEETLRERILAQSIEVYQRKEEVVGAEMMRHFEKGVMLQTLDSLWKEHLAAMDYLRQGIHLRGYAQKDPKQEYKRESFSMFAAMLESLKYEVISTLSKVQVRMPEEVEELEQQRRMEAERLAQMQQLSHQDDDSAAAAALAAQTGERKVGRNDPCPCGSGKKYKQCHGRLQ

On to `O=C(NCC1CC1)N1CCN(Cc2ccc3c(c2)OCCO3)CC1`, for which the Percent Effect in assay [1] is -2.95%; in assay [2], 5.26%; in assay [3], 1.09%; in assay [4] it was 12.6%; in the assay with Trypanosoma cruzi, 3.08%; in [5], 1.08%. In addition, the Percent Effect came out at 4.99% in [6]; 20% in the assay filed under Homo sapiens; 3.45% in [7]; 13.6% in assay [8]; 0.382% in [9].

Consider `COc1ccccc1C(=O)N1CC(Cc2nccc3ccn(C)c23)C1`, for which the Percent Effect in assay [1] is -7.05%; in assay [2], 17.6%; in [3], 2.79%; in [4] it was 6.36%; in the assay with Trypanosoma cruzi, 4.15%; in assay [5] it was -2.09%. For the same compound, the Percent Effect in [6] is 6.4%; in the assay listed under Homo sapiens, 13.2%; in assay [7], 6.45%; in assay [8], 14.3%; in [9], -16.6%.

For `COc1ccc2c(c1)CCCN2Cc1nc2c(cnn2C)c(=O)[nH]1`, the Percent Effect is -3.64% in assay [1]; 20.2% in assay [2]; -9.32% in [3]; -0.208% in assay [4]; -2.36% in the assay with Trypanosoma cruzi; 2.28% in assay [5]. For the same compound, the Percent Effect in [6] was 3.52%; in the assay listed under Homo sapiens it was 3.6%; in [7] it was 9.36%; in [8], 16.5%; in assay [9], -5.55%.

As to `Cc1ccc(C(=O)N2C[C@@H]3OCCN(CCN4CCCC4)[C@@H]3C2)cn1`, the Percent Effect in [1] is -3.52%; in [2] it was 8.11%; in [3], 0.326%; in assay [4], -5.24%; with Trypanosoma cruzi it was -2.25%; in assay [5] it was 2.23%. Also, the Percent Effect in assay [6] is 21%; in the assay listed under Homo sapiens, -5.79%; in assay [7] it was 5.41%; in assay [8], 15.4%; in [9], -1.17%.

On to `CC(NC(=O)CCc1cccs1)c1nnc2n1CCC2` (stereo not given), for which the Percent Effect in assay [1] was -4.31%; in assay [2], 2.7%; in [3], -7.36%; in assay [4], 7.21%; in the assay with Trypanosoma cruzi, 1.95%; in [5], -0.554%. The Percent Effect in assay [6] is 7.18%; in the assay listed under Homo sapiens it was -0.332%; in [7] it was 5.94%; in [8], 18.3%; in [9], 1.69%.

As to `COc1cc(CNCc2c(C(C)C)nn(C)c2N(C)C)ccn1`, the Percent Effect in assay [1] was -0.0523%; in [2], 15.8%; in assay [3] it was -8.02%; in assay [4] it was 2.55%; in the assay with Trypanosoma cruzi it was 1.13%; in assay [5], -3.06%. In addition, the Percent Effect in assay [6] was 14%; in the assay listed under Homo sapiens, -9.51%; in [7] it was 4.41%; in [8] it was 4.88%; in assay [9], -6.52%.

For `O=C1O[C@@H]2CN(Cc3ccccc3)C[C@@H]2N1CCCN1CCOCC1`, the Percent Effect in assay [1] is -6.39%; in assay [2] it was 2.67%; in [3], -0.894%; in assay [4], 2%; in the assay on Trypanosoma cruzi it was -3.8%; in assay [5], -0.521%. In addition, the Percent Effect in assay [6] was 15.2%; in the assay filed under Homo sapiens it was 20%; in assay [7], 4.92%; in assay [8], 11.1%; in assay [9], -5.71%.

Regarding `Cn1cnc2c1C(COCC1CC1)CN(Cc1ccc3c(c1)OCO3)C2` (stereo not given), the Percent Effect in [1] was -5.21%; in [2], -2.7%; in assay [3], 15%; in assay [4], -2.11%; in the assay with Trypanosoma cruzi, -0.977%; in [5], -3.75%. In addition, the Percent Effect in [6] was 0.0845%; in the assay listed under Homo sapiens, 12.3%; in assay [7], 2.97%; in assay [8], -1.22%; in assay [9] it was -2.11%.

As to `CC(O)CC(C)(C)CNC(=O)NCc1cccc(-n2ccnc2)c1` (stereo not given), the Percent Effect in assay [1] was -3.71%; in [2] it was 0%; in [3], -1.99%; in assay [4], -7.44%; in the assay on Trypanosoma cruzi it was -2.83%; in [5], -2.23%. Moreover, the Percent Effect is -2.83% in assay [6]; 18.3% in the assay listed under Homo sapiens; -1.07% in assay [7]; -1.24% in [8]; 4.12% in assay [9].

Consider `COc1ccc(OC)c(C(C)Nc2nc3c(C)nn(C)c3c(=O)n2C)c1` (stereo not given), for which the Percent Effect in [1] is -5.58%; in [2], -5.2%; in assay [3], 5.05%; in [4] it was 1.13%; in the assay on Trypanosoma cruzi, -6.2%; in assay [5], -22.1%. The Percent Effect in assay [6] is 14.8%; in the assay filed under Homo sapiens it was 38.9%; in assay [7], -2.15%; in assay [8], -3.7%; in [9], -5.55%.
